Measured potencies and affinities stand elsewhere. Values without a mark were called inactive. The rule behind the calls is not given here.

This experiment in a line: HEK293 cell cytotoxicity, dose response, cytotoxicity control, plate reader, cherry-picked samples (AID 743446). Conditions: stronger effect = lower value; at 26 µM unless noted.
`CCOC(=O)Nc1ccc(N2CCOCC2)c(S(=O)(=O)Nc2ccc(Cl)cc2)c1`: the max activity was -19.3%.

On to `C=CCNC(=O)c1c(Cl)nc(C)c([N+](=O)[O-])c1C`, for which the max activity is 11.7% [at 0.1 µM].

Take `O=C(Cc1ccncc1)NCC[C@H]1CC[C@H](NC(=O)C2CCCC2)[C@H](CO)O1`: the max activity is 13.9% [at 0.1 µM].

Take `Cc1cccc(-n2ncc3c(N4CCOCC4)ncnc32)c1`: the max activity is 28.5%.

Turning to `C[C@H](CO)N1C[C@H](C)[C@H](CN(C)C(=O)Nc2ccccc2)OCCCC[C@H](C)Oc2ccc(NC(=O)NC3CCCCC3)cc2C1=O`, the max activity was 6.41%.

For `O=S1(=O)CCOC[C@H](CC2CCCCC2)N1Cc1ccccc1F`, the max activity was -17.9% [at 0.1 µM].

On to `C[C@H]1CN([C@@H](C)CO)C(=O)c2cc(NC(=O)Nc3ccccc3)ccc2O[C@H]1CN(C)Cc1ccc(-c2ccccc2)cc1`, for which the max activity is 25.6% [at 0.1 µM].

Turning to `O=C(Nc1ccc(N2CCN(C(=O)c3ccc(Cl)cc3)CC2)cc1)c1cc2ccccc2o1`, the max activity is 21.1% [at 0.05 µM].

For the molecule `O=C(c1ccc2c(c1)OCCO2)C1CCN(S(=O)(=O)c2ccc(F)cc2)CC1`, the max activity is 25.1% [at 0.1 µM].

Take `CCn1cc(S(=O)(=O)Nc2cccnc2)cn1`: the max activity was 9.79% [at 0.38 µM].

Regarding `CC(C)NC(=O)Nc1ccc2c(c1)C(=O)N([C@H](C)CO)C[C@@H](C)[C@H](CN(C)S(C)(=O)=O)OCCCC[C@H](C)O2`, the max activity was 43.1%.

In the case of `CN1CCN(c2ccc(NC(=O)N3CCc4ccccc43)cc2)CC1`, the max activity is 17.5% [at 1.6 µM].

Take `CCOC(=O)c1cn2nc(N3CCCCC3)ccc2n1`: the max activity is -14% [at 3 µM].

Consider `CC(=O)N1CCCC(c2cc(C(=O)Nc3ccccc3)no2)C1` (centres undefined), for which the max activity is -27% [at 12 µM].

For the molecule `Cc1cnc(NC(=O)c2ccc(OCC3CCCO3)cc2)s1` (centres undefined), the max activity is 9% [at 6 µM].

`Cc1ccc(C(=O)NCCc2cccs2)cc1`: the max activity is 37.3% [at 3 µM].

On to `O=C(CN1C(=O)c2ccccc2S1(=O)=O)c1ccccc1Cl`, for which the max activity was 32.4%.

On to `Cc1ccc(C(=O)Nc2ccc3c(c2)OCCO3)cc1`, for which the max activity was 17.1% [at 0.05 µM].

As for `COc1ccc(CC(=O)Nc2cccc(-c3nnc(-c4cccc(C)c4)o3)c2)cc1OC`, the max activity is -27%.

Take `Cc1ccc2nc(-c3ccc(NC(=O)c4cccnc4)cc3)oc2c1`: the max activity was -17.1% [at 0.1 µM].

Turning to `Cc1ccc2nc(-c3ccc(N)cc3)sc2c1`, the max activity was 21.7% [at 3 µM].

With `CN(C)c1cccc(C(=O)Nc2nc3ccccc3[nH]2)c1`, the max activity is 39.2% [at 12 µM].

Consider `Cc1oc(-c2ccc3c(c2)OCCO3)cc1C(=O)O`, for which the max activity was -18.6%.

For the molecule `CO[C@H]1CN(C)C(=O)c2ccc(NC(=O)c3ccc(-c4ccccc4)cc3)cc2OC[C@@H](C)NC[C@@H]1C`, the max activity is 20.6% [at 0.8 µM].

Regarding `c1ccc(COc2ccc(OCCCN3CCCC3)cc2)cc1`, the max activity was -13.8% [at 0.05 µM].

For `O=C(CSc1nc2ccccc2[nH]1)Nc1nc(-c2cccc(Br)c2)cs1`, the max activity was 46.2% [at 1.6 µM].

Consider `c1ccc(COc2cccc(-c3cc4nc(NCCCn5ccnc5)ccn4n3)c2)cc1`, for which the max activity was 48.7% [at 0.195 µM].

In the case of `CC(=O)c1ccc(Nc2nc(-c3sc(C)nc3C)cs2)cc1`, the max activity is -13.6%.

For `COc1ccc(C(=O)Nc2nnc(-c3ccco3)s2)cc1`, the max activity is -21.3% [at 3 µM].

As to `O=C(Nc1ccc2c(c1)OCCO2)c1ccc(Cl)cc1Cl`, the max activity was -20.3% [at 3 µM].

Regarding `O=C(CN1C(=O)c2ccccc2S1(=O)=O)Nc1ncc(Cl)cc1Cl`, the max activity was -12.9% [at 1.6 µM].

Consider `Brc1ccc(-c2nc(-c3ccccn3)no2)o1`, for which the max activity is -10%.

With `COc1ccc(N(CC(=O)NCc2cccs2)S(=O)(=O)c2ccc(C(C)=O)cc2)cc1`, the max activity is -10.6% [at 3 µM].

Consider `CCc1nnc(NC(=O)CSc2nnc3ncccn23)s1`, for which the max activity was 33.7%.

With `CC(C)Nc1ncnc2c1cnn2-c1ccc(Cl)cc1`, the max activity is 60.9%.

As to `OC1CCC(Nc2ccn3nc(-c4cccc(OCc5ccccc5)c4)cc3n2)CC1` (centres undefined), the max activity was -14.9% [at 12 µM].

Regarding `COc1ccc(S(=O)(=O)Nc2ccc3c(c2)C(=O)N([C@H](C)CO)C[C@H](C)[C@H](CN(C)S(=O)(=O)c2ccc(F)cc2)OCCCC[C@@H](C)O3)cc1`, the max activity is -23.7% [at 12 µM].

With `O=C(NCc1ccco1)c1cc(NS(=O)(=O)c2cccc([N+](=O)[O-])c2)ccc1O`, the max activity is 40.6% [at 0.38 µM].

On to `Cc1ccc(-c2cc(C(=O)N(C)Cc3cnn(C)c3C)c3cc(Br)ccc3n2)cc1`, for which the max activity was -9.48%.

These data come from PubChem BioAssay AID743446 (Broad Institute, 2014).
